Screens as filed in PubChem BioAssay.
This is a sample that favours compounds with a hit; in the whole collection about 1.5% have one here.
APE1 inh: qHTS Assay for Inhibitors of the Human Apurinic/apyrimidinic Endonuclease 1 (APE1). Potency, µM (top dose mostly 65.8 µM), for the others: top-dose activity change, negative = inhibition, hits mostly inhibitors. DNA repair nuclease/redox regulator APEX1 (Homo sapiens), P27695. recombinant APE1, TAMRA/BHQ-2 abasic DNA cleavage fluorescence. 350,000 tested, 0.35% active;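 note: potency is the fitted concentration of half-maximal effect; plate controls were vehicle for no effect and reference inhibitor for full effect; nearly all actives have a fitted effect of over 55% in size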
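Substrate: short duplex with […] THF abasic site, 5'-TAMRA and 3'-BHQ-2, 50 nM final. APE1 at 0.75 nM, preincubated 15 min RT with compound. Fluorescence increase from first to third read measured activity.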
KAT2A inh: qHTS Assay for Inhibitors of GCN5L2 | Histone acetyltransferase KAT2A (Homo sapiens), Q92830 | GCN5L2 HAT assay, ThioGlo1 CoA-SH fluorescence | Potency, µM (series often up to 58.9 µM), for the others: top-dose activity change, negative = inhibition, hits mostly inhibitors | 390,000 tested, 0.21% active | AID 504327, 2011; note: potency is the fitted concentration of half-maximal effect
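GCN5L2 (20 nM) in 50mM HEPES pH 7.5, 0.1mM EDTA, 0.01% Tween-20 preincubated 15 min with compounds at room temperature. Reaction started with H3(1-25) 75uM, acetyl-CoA 70uM, ThioGlo1 50uM; CoA-thiol fluorescence (Ex340/Em540) read at 0 and 20 min.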
BLM inh-1: qHTS Assay for Inhibitors of Bloom's syndrome helicase (BLM). recombinant BLM DNA unwinding, fluorescence dequenching. 350,000 tested, 0.2% active. RecQ-like DNA helicase BLM (Homo sapiens), P54132. AID 2528, 2010. Potency, µM (highest dose often 56.1 µM), inactives show at the highest dose activity change, negative = inhibition, actives largely listed as inhibitors;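 note: potency is the fitted concentration of half-maximal effect; plate controls were vehicle for no effect and no enzyme for full effect; nearly all actives have a fitted effect of over 35% in size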
FEN1 inh: qHTS Assay for the Inhibitors of Human Flap endonuclease 1 (FEN1); Recombinant FEN1 flap cleavage, fluorescence, 15 min; Potency, µM (series often up to 114 µM), for inactives: at the top dose activity change, negative = inhibition, most hits filed as inhibitors; 390,000 tested, 0.35% active; AID 588795, 2011; note: potency is the fitted concentration of half-maximal effect; nearly all actives have a fitted effect of over 65% in size
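With each library titrated from low to high concentration, compounds met 10 nM FEN1 for 15 min at room temperature before 50 nM substrate was added; readings at 0 and 15 min fed four-parameter Hill curve fits.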
PI5P4K alpha inh: qHTS for Inhibitors of phosphatidylinositol 5-phosphate 4-kinase (PI5P4K). Phosphatidylinositol 5-phosphate 4-kinase type-2 alpha (Homo sapiens), P48426. PI5P4Kalpha enzyme, ADP-Glo luminescence, 60 min; stronger effect = lower value. max response, %. 330,000 tested, 1.2% active; active = max response of -50% or lower; inconclusive = between -30% and -50%; inactive = -30% or higher; note: value at the top dose of about 77 µM
Target sequence (P48426 whole entry, looked up): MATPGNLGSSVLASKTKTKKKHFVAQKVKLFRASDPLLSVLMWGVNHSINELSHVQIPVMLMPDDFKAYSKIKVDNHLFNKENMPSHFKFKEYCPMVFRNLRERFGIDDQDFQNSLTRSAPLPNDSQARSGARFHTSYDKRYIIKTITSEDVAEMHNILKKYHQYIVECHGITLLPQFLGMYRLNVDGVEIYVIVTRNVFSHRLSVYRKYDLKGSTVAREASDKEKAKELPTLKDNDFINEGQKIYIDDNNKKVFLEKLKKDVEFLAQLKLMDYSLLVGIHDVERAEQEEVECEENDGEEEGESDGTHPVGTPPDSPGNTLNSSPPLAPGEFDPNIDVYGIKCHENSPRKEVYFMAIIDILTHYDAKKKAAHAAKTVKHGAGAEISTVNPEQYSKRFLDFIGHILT
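qHTS, 1536-well: enzyme/substrate mix, compound by pin tool, 5 microM ATP final; RT 60 min; ADP-Glo reagents 1 (45 min) then 2 (30 min); luminescence.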
RECQ1 inh-1: qHTS Assay for Inhibitors of RecQ-Like Dna Helicase 1 (RECQ1); RECQ1 DNA unwinding, red fluorescence kinetic read; 240,000 tested, 0.54% active; Potency, µM (titrated, usually from 57.3 µM), for the others: at the highest dose activity, negative = inhibition, hits mostly inhibitors; AID 2549, 2010; ATP-dependent DNA helicase Q1 (Homo sapiens), P46063;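 note: potency is the fitted concentration of half-maximal effect; plate controls were vehicle for no effect and no enzyme for full effect; nearly all actives have a fitted effect of over 30% in size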
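50 nM RECQ1T1 preincubated 15 min with compound in Tris pH 8.0 buffer with MgCl2, DTT, Tween-20 and 2.5 ug/ml poly(dI-dC); started with 200 nM TAMRA/BHQ-2 forked duplex and 2 mM ATP. Unwinding read as fluorescence (525/598 nm), two reads 2 h apart.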
BLM inh-2: qHTS Confirmation Assay for Inhibitors of Bloom's syndrome helicase (BLM). AID 2585, 2010. shares compounds with BLM inh-1. Potency, µM, for the others: max response, negative = inhibition, hits mostly inhibitors. BLM DNA unwinding, fluorescence quenching, biochemical. 220 tested, 40% active;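 note: strand separation dequenches TAMRA so unwinding raises red fluorescence; potency is the fitted concentration of half-maximal effect; series mostly up to about 69 µM; nearly all actives have a fitted effect of over 45% in size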
RECQ1 conf: Confirmation qHTS Assay for Inhibitors of RecQ-Like Dna Helicase 1 (RECQ1) | 610 tested, 28% active | AID 2708, 2010 | Potency, µM (series often up to 229 µM), without a hit: top-dose activity change, negative = inhibition, actives largely listed as inhibitors | RECQ1 helicase DNA unwinding, fluorescence | shares compounds with RECQ1 inh-1; note: potency is the fitted concentration of half-maximal effect; nearly all actives have a fitted effect of over 45% in size
ADP FP counter: Counterscreen for RECQ1 Inhibitors: ADP Fluorescence Polarization Displacement Assay; Potency, µM (titrated, usually from 228 µM), without a hit: top-dose activity change, negative = inhibition, most hits filed as inhibitors; AID 2711, 2010; 530 tested, 27% active; ADP fluorescence polarization displacement counterscreen; shares compounds with RECQ1 inh-1; note: potency is the fitted concentration of half-maximal effect; nearly all actives have a fitted effect of over 45% in size
RECQ1 inh-2: Confirmation qHTS Assay for Inhibitors of RecQ-Like Dna Helicase 1 (RECQ1) - Round 2 Cherry Picks. 1,100 tested, 15% active. shares compounds with RECQ1 inh-1. recombinant RECQ1 DNA unwinding, red fluorescence. Potency, µM (titrated, usually from 119 µM), without a hit: at the top dose activity, negative = inhibition, actives largely listed as inhibitors. AID 504841, 2011; note: potency is the fitted concentration of half-maximal effect; nearly all actives have a fitted effect of over 50% in size
ADP-Glo interf: qHTS for Inhibitors of PI5P4K: ADP-Glo counter assay | ADP-Glo detection counter-screen, luciferase luminescence, no enzyme | 1,100 tested, under 10 active | Potency, µM (doses to about 76.9 µM), for inactives: top-dose activity change, negative = inhibition, usual class: inhibitors | shares compounds with PI5P4K alpha inh
* hit, by the source's call; i = inactive; u = inconclusive; x = no result given; [ ] = dose if it differs, or a comment. Unless noted, calls come from the whole dose curve; as a rule, active = well fitted curve in the direction sought with a large enough effect; inconclusive = small, poorly fitted or top-dose-only effect, or another doubt; inactive = no such curve, though single readings can be large; an effect the other way counts as inactive or inconclusive. Unless noted, % is set by controls: 0 for no effect and ±100 for the full control effect.

SMILES | APE1 inh | KAT2A inh | BLM inh-1 | FEN1 inh | PI5P4K alpha inh | RECQ1 inh-1 | RECQ1 inh-2 | others
COC(=O)c1ccc(CSc2nc3scc(-c4cccs4)c3c(=O)[nH]2)o1 | -8% | -19% | 25µM* | -9% | x | -26% | x | BLM inh-2=u
O=C(Nc1ccc(S(=O)(=O)Nc2nccs2)cc1)c1ccc(=O)[nH]c1 | u | -5% | -28% | -26% | u | u | u
O=C(NCC1CCCO1)c1cc(-c2ccco2)nc2ccccc12 (stereo not drawn) | u | u | -14% | -4% | u | -4% | x
COCCCn1c(=O)/c(=C\c2ccccc2OC(C)C)s/c1=C(/C#N)C(=O)Nc1ccc(C(=O)O)cc1 | -2% | u | -8% | u | 6 | u | u
O=C1N/C(=N\S(=O)(=O)Cc2ccccc2)S/C1=C/c1cc([N+](=O)[O-])ccc1O | -1% | -6% | -6% | -13% | u | 13% | x | RECQ1 conf=20%;ADP FP counter=-2%
CCOc1ccc(NC(=O)CN2C(=O)/C(=C3\SC(=S)N(C4CCS(=O)(=O)C4)C3=O)c3ccccc32)cc1 (stereo not drawn) | 3% | -19% | -4% | 7% | 0 | i | x
Cc1ccc(NS(=O)(=O)c2ccc3c(c2)NC(=O)CO3)c(C)c1 | 45% | -15% | 0% | 21% | 1 | x | x
O=C(NCc1ccco1)c1c2c(nc3ccccc13)CCC2 | u | -10% | 18µM* | u | -71* | 28µM* | u | BLM inh-2=u;ADP-Glo interf=0%
O=c1oc(-c2ccccc2)nc2sc3c(c12)CCC3 | 1% | u | 14µM* | 4% | -54* | 2% | x | BLM inh-2=u;ADP-Glo interf=-2%
CCOC(=O)Nc1ccc(OCc2nnc3c4ccccc4c(C)nn23)cc1 | 2% | -1% | -4% | -4% | 9 | -7% | x
Cc1ccc(C(CCN(Cc2ccccc2)C(=O)c2ccco2)c2ccco2)cc1 (stereo not drawn) | -12% | u | u | -4% | -58* | 20µM* | u | RECQ1 conf=50µM*;ADP FP counter=24%[91.9 µM];ADP-Glo interf=-2%
CN(Cc1cccs1)C(=O)Cc1csc(-c2ccccc2)n1 | -1% | -5% | -3% | 11% | 4 | -5% | x
